# Source: PubChem
# EBV gp42 inh = Epstein-Barr virus gp42 inhibitors, primary screen, biochemical, uHTS, fluorescence polarization; Fluorescence polarization binding assay, mP read-out; inhibition, % (tested at 21.74 µM); 220,000 compounds, 0.42% hits; AID 1085, 2008; in the data active = inhibition above about 50%
# GLD-1 TGE inh = GLD-1/TGE RNA complex disruptors, primary screen, biochemical, fluorescence polarization; Female germline-specific tumor suppressor gld-1 (Caenorhabditis elegans), Q17339; purified GLD-1 + fluorescein TGE RNA; inhibition, % at 5.96 µM; 320,000 compounds, 0.44% hits; AID 2280, 2010;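 active = percent inhibition above a per-plate cutoff, the plate mean of test compounds plus 3 SD, cut at about 30% in these data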;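 also: 0% = DMSO wells with GLD-1 and probe and 100% = wells lacking GLD-1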
# C-LANA FP = inhibitors of KSHV C-LANA binding to DNA, primary screen, biochemical, fluorescence polarization, FAM-LBS DNA, MBP-C-LANA, single point | Kaposi's sarcoma herpesvirus LANA C-terminal domain (residues 932-1162) DNA binding | inhibition, % at 9 µM | 340,000 compounds, 0.078% hits | AID 504423, 2011;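 active = highest replicate inhibition at or above 60% at 9 µM, even if other replicates fall short; inactive = all replicates below 60% inhibition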;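 also: 0% = neutral control wells and 100% = 4 µM acridine orange control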
# LANA-H2A inh = blockers of LANA interaction with H2A/H2B – biochemical, FP readout, HTS, primary screen | inhibition, % (concentration not given with the values) | cell-free LANA-H2A/H2B peptide, fluorescence polarization | Protein LANA1 (Human herpesvirus 8 type P (isolate GK18)), Q9QR71 | 320,000 compounds, 0.6% hits; in the data active = inhibition mostly above about 10%, no sharp cut-off; inactive = mostly below about 6.7%
# Target sequence (Q9QR71 whole entry, looked up): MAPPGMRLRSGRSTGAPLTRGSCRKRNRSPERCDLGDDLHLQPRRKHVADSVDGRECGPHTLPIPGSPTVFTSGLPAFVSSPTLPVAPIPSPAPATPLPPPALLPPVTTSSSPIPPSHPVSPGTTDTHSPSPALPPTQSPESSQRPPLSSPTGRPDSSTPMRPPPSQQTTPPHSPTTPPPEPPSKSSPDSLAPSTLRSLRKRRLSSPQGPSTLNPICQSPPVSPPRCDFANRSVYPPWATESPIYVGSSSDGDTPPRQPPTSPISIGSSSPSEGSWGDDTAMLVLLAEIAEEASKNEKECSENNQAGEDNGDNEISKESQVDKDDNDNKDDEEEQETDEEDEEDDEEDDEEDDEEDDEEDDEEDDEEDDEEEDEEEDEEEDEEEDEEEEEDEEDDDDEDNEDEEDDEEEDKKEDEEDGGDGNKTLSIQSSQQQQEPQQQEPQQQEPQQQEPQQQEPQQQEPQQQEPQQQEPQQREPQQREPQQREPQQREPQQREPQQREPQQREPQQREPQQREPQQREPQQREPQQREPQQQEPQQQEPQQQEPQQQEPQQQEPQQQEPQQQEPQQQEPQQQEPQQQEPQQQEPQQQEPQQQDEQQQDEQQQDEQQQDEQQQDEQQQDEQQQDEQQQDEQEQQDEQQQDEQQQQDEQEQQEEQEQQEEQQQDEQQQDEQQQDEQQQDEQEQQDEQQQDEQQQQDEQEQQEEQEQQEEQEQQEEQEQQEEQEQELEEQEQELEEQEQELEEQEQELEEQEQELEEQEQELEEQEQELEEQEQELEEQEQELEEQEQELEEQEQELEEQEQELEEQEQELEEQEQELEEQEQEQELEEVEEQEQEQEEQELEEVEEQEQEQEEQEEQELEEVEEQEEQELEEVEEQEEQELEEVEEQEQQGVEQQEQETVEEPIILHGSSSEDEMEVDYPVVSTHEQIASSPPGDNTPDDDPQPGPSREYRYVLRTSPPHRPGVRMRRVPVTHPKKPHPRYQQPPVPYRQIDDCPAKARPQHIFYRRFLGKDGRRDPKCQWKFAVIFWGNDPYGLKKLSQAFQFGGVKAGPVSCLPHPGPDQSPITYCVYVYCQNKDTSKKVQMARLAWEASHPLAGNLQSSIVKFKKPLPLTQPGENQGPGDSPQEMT
# E coli Lon inh = inhibitors of E. coli Lon protease, primary screen, biochemical, fluorescence polarization; AID 602123, 2011; purified E. coli Lon protease; inhibition, % at 7.94 µM; 360,000 compounds, 0.42% hits; in the data active = inhibition above about 13%, passing the limit was not always enough;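 also: 0% = enzyme with probe and DMSO and 100% = no enzyme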
# Keap1 Nrf2 FP = Keap1-Nrf2 protein-protein interaction inhibitors, primary screen, biochemical, fluorescence polarization, single point | 340,000 compounds, 0.15% hits | inhibition, % at 9.4 µM | AID 504523, 2011 | Keap1 Kelch-Nrf2 peptide fluorescence polarization, 1536-well; in the data active = inhibition above about 12%;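 also: human Keap1 Kelch domain with fluorescein labeled Nrf2 9mer peptide probe; 0% = neutral control wells and 100% = peptide positive control; higher means more block of Keap1 binding to Nrf2 peptide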
# eLon confirm = E. coli Lon protease inhibitor retest, confirmation, biochemical, fluorescence polarization. purified E. coli Lon. shares compounds with E coli Lon inh. 1,400 compounds, 31% hits. inhibition, % at 7.94 µM; in the data active = inhibition above about 16%;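 also: 0% = enzyme with probe and DMSO and 100% = no enzyme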
# Active calls of the source: *; ? = inconclusive; . = not tested or not shown. The list is not random: actives were taken first. Their share in the collection is about 1.5%.
SMILES,EBV gp42 inh,GLD-1 TGE inh,C-LANA FP,LANA-H2A inh,E coli Lon inh,Keap1 Nrf2 FP,eLon confirm
Cc1noc(C)c1COc1ccc(C(=O)OCc2nnc(-c3ccc(Cl)cc3)o2)cc1,-7.4,0.5,-0.9,-2.4,-1.8,-1.3,.
COC(=O)c1sccc1NC(=O)COc1ccc(F)cc1Cl,-12.3,2.0,0.8,-2.8,-15.9,-0.1,.
COc1ccc(/C=C2\CCc3c2nc2ccccc2c3C(=O)O)cc1OC,8.4,117.2*,6.3,1.9,64.9*,-3.5,13.4
Cc1c(C(=O)O)c(O)cc2c1C(=O)c1c(O)c([C@@H]3O[C@H](CO)[C@@H](O)[C@H](O)[C@H]3O)c(O)c(O)c1C2=O,.,10.8,17.1,-2.8,44.9*,3.1,21.8*
Cc1ccc(CCNC(=O)C2CCC(=O)N2Cc2cccnc2)cc1 (stereo unspecified),0.5,-5.2,-1.3,-2.7,-1.4,-2.4,.
O=C(CN1CCc2ccccc2C1)Nc1cccc(S(=O)(=O)N2CCCC2)c1,-4.4,-1.8,1.0,-0.2,-2.5,1.0,.
O=C(c1ccccc1Cl)N(Cc1ccc(Cl)c(Cl)c1)N1C(=O)CCCC1=O,12.0,0.5,0.9,-0.2,17.8*,-0.9,5.1
C/C(=N\NC(=S)NCCc1ccccc1)c1cccs1,1.8,2.4,12.9,2.1,101.1*,-3.4,57.4*
O=C(O)c1ccc2nc(-c3ccccc3)sc2c1,7.9,2.5,0.3,-0.3,-2.1,-2.0,.
Cc1cc2cc(CNC(=O)c3cccs3)ccc2n1C,19.3,14.8,0.0,78.2*,26.8*,0.1,13.7
COc1ccc(-c2nnc(SCC(=O)N3CCOCC3)o2)cc1OC,-9.3,6.9,1.3,2.6,13.8*,0.1,1.9
O=c1oc2ccccc2c2oc3cc(O)c(O)cc3c12,12.3,1.2,-1.9,1.6,-1.2,-4.3,.
O=C(N=C1SC2CS(=O)(=O)CC2N1c1ccc(F)cc1)C1CCCCC1 (stereo unspecified),.,3.8,1.0,-4.7,1.8,-3.2,.
CCOc1c2ccccc2nn1CCO,.,8.8,1.3,-0.9,28.7*,3.9,-76.6
[O-][n+]1c2ccc3nonc3c2nn1-c1ccccc1Cl,-2.2,1.3,0.1,1.0,-7.0,-3.2,.
COc1ccc(N2C(=O)[C@@H]3[C@H](C2=O)[C@H]2c4ccccc4C=CN2[C@@H]3C(=O)Nc2ccccc2)cc1,-12.7,-12.1,-3.0,-19.8,-92.0,-19.6,.
COc1cccc(COC(=O)C2CCN(S(=O)(=O)c3ccc(C)cc3)CC2)c1OC,.,-2.2,0.5,3.0,-7.8,1.5,.
CCN(CC)C(=O)c1cccc(-c2csc(C(O)c3ccc(F)c(F)c3)n2)c1 (stereo unspecified),.,.,.,.,-5.7,.,.
CCC(=O)N(CCc1ccc(OC)c(OC)c1)Cc1cc2ccc(C)cc2n2nnnc12,-10.8,-0.1,-0.8,5.9,15.7*,-5.4,10.0
O=C1c2cccc3c([N+](=O)[O-])ccc(c23)C(=O)N1Cc1cccnc1,122.6*,.,1.6,.,50.9*,?,74.7*
O=S1(=O)N[C@H](Cc2ccccc2)COc2cc(N3CCC[C@@H]3CO)ccc21,.,.,.,.,-2.7,.,.
CC(=O)N(C)c1ccc(OCC(O)Cn2c3ccc(Cl)cc3c3cc(Cl)ccc32)cc1 (stereo unspecified),-6.1,5.4,1.5,-1.4,-2.2,-5.0,.
Cc1cccc(NC(=O)c2nc[nH]c2C(=O)NC[C@H](C)O)c1,.,.,.,.,1.4,.,.
Cc1cccc(NC2=Nc3ccccc3N3C2=Nc2c(c(C)nn2-c2ccccc2)C3c2ccc(O)c(O)c2)c1 (stereo unspecified),32.0,-4.7,3.2,3.9,-12.1,-0.3,.
CCc1nc2ccc(C(=O)Nc3ccc(OC)c(OC)c3)cn2c1N(C)CCC(C)C,.,.,.,.,13.5,.,.
SMILES,EBV gp42 inh,GLD-1 TGE inh,C-LANA FP,LANA-H2A inh,E coli Lon inh,Keap1 Nrf2 FP,eLon confirm
Cc1ccc(-n2c(=O)c3sccc3n(CC(=O)NC3CCCC3)c2=O)cc1,.,6.3,-1.6,-2.4,-0.9,-0.3,.
Cc1cccc(N=C2NC(=O)S/C2=C\c2ccco2)c1,41.8,24.7,0.3,5.9,-8.9,2.0,.
COc1cccc(CN2CC(C(=O)N(C)Cc3nc4ccc(F)cc4[nH]3)CCC2=O)c1 (stereo unspecified),.,1.9,-0.8,.,69.3*,-0.4,-18.9
O=C(CS(=O)CC(=O)N(c1cccc(F)c1)C(C(=O)NC1CCCCC1)c1ccco1)Nc1ccc(F)cc1 (stereo unspecified),-5.5,-3.0,-0.3,5.8,2.2,-1.1,.
O=C(Nc1ccn(CCCNCc2cccc3ccccc23)c(=O)n1)OCc1ccccc1,.,.,.,.,12.7*,.,-8.3
CCO[C@H]1OC(C(=O)N2CCN(Cc3ccccc3)CC2)=C[C@@H](C)[C@@H]1CCCO,-10.1,3.1,5.2,5.6,28.5*,-5.0,5.4
Cc1cc(Br)ccc1NC(=O)CSc1nnc(CN2CCOCC2)n1C,.,9.1,-1.1,-3.1,4.8,-5.5,.
COc1ccccc1Nc1nc2nonc2[nH]c1=O,-12.8,-1.9,-1.4,-0.6,-5.4,1.2,.
Cc1ccc(C(=S)N2CCN(Cc3ccccc3)CC2)s1,1.9,10.0,-0.8,-4.5,-0.7,-3.0,.
CCN(CC)c1ccc(/C=N/NC(=O)c2cc3ccccc3[nH]2)cc1,.,3.4,-2.4,0.1,16.1*,-1.3,8.8
CCNc1cccc2c1C(=O)N(C)C2=O,160.4*,180.1*,0.3,-3.6,150.8*,-0.8,164.6*
O=S1(=O)CC(N2CCC(Cc3ccccc3)CC2)CN1C1CCCCC1 (stereo unspecified),.,.,.,.,-5.6,.,.
CC1CCc2sc(C(=O)N(C)CC(=O)Nc3cccc(F)c3)cc2C1 (stereo unspecified),.,0.4,-1.3,-0.6,16.1*,-2.2,-3.7
O=C(CN1CCN(Cc2ccccc2)CC1)N1CCCCCC1,4.4,5.9,2.8,-0.6,5.0,-1.5,.
Cc1cccn2c(=O)c(C=C(C#N)C#N)c(N3CCN(C)CC3)nc12,.,24.6,-0.4,0.5,16.5*,1.6,12.9
COCC(=O)Nc1ccc(S(=O)(=O)Nc2onc(C)c2C)cc1,.,.,.,.,61.7*,.,-6.6
CNC(=O)C[C@H]1C(=O)N(c2ccc(Br)cc2)C[C@@H]1C,.,.,.,.,1.0,.,.
CCN1CCN(C(=O)NC2CCCCC2)CC1,.,4.5,0.7,-2.1,45.1*,-0.9,-0.4
CC(C)n1c(S(=O)(=O)O)nc2ccccc21,9.7,1.6,-1.4,15.3,14.1*,-6.0,-0.7
